In paper PMC11062922 (Nature Chemical Biology, 2023):
Where two headings read alike, the source gives them in different places.

Columns and labels:
[1] = tested on: GAK; conditions: read-out: apparent Kd, n = 1
[2] = tested on: IKBKE; conditions: read-out: apparent Kd, n = 1

Lestaurtinib
potency estimated from few doses ([1]; compound concentrations:100 nM and 1000 nM (sheet 'Lestaurtinib' of Supplementary Table 1),run:Lestaurtinib_02566_R1,Plate:MR014): 580 nM
potency estimated from few doses ([1]; compound concentrations:100 nM and 1000 nM (sheet 'Lestaurtinib' of Supplementary Table 1),run:Lestaurtinib_02566_R3,Plate:MR014): 806 nM
potency estimated from few doses ([1]; compound concentrations:100 nM and 1000 nM (sheet 'Lestaurtinib' of Supplementary Table 1),run:Lestaurtinib_02572_R1,Plate:MR015): 486 nM
potency estimated from few doses ([1]; compound concentrations:100 nM and 1000 nM (sheet 'Lestaurtinib' of Supplementary Table 1),run:Lestaurtinib_02572_R3,Plate:MR015): 627 nM
potency estimated from few doses ([1]; compound concentrations:100 nM and 1000 nM (sheet 'Lestaurtinib' of Supplementary Table 1),run:Lestaurtinib_02577_R1,Plate:MR016): 484 nM
potency estimated from few doses ([1]; compound concentrations:100 nM and 1000 nM (sheet 'Lestaurtinib' of Supplementary Table 1),run:Lestaurtinib_02577_R3,Plate:MR016): 574 nM
potency estimated from few doses ([1]; compound concentrations:100 nM and 1000 nM (sheet 'Lestaurtinib' of Supplementary Table 1),run:Lestaurtinib_02584_R1,Plate:MR017): 641 nM
potency estimated from few doses ([1]; compound concentrations:100 nM and 1000 nM (sheet 'Lestaurtinib' of Supplementary Table 1),run:Lestaurtinib_02584_R2,Plate:MR017): 628 nM
potency estimated from few doses ([1]; compound concentrations:100 nM and 1000 nM (sheet 'Lestaurtinib' of Supplementary Table 1),run:Lestaurtinib_02601_R1,Plate:MR018): 786 nM
potency estimated from few doses ([1]; compound concentrations:100 nM and 1000 nM (sheet 'Lestaurtinib' of Supplementary Table 1),run:Lestaurtinib_02601_R2,Plate:MR018): 761 nM
potency estimated from few doses ([1]; compound concentrations:100 nM and 1000 nM (sheet 'Lestaurtinib' of Supplementary Table 1),run:Lestaurtinib_02601_R3,Plate:MR018): 56 nM
potency estimated from few doses ([1]; compound concentrations:100 nM and 1000 nM (sheet 'Lestaurtinib' of Supplementary Table 1),run:Lestaurtinib_02606_R1,Plate:MR019): 646 nM
potency estimated from few doses ([1]; compound concentrations:100 nM and 1000 nM (sheet 'Lestaurtinib' of Supplementary Table 1),run:Lestaurtinib_02606_R2,Plate:MR019): 729 nM
potency estimated from few doses ([1]; compound concentrations:100 nM and 1000 nM (sheet 'Lestaurtinib' of Supplementary Table 1),run:Lestaurtinib_02624_R1,Plate:MR020): 818 nM
potency estimated from few doses ([1]; compound concentrations:100 nM and 1000 nM (sheet 'Lestaurtinib' of Supplementary Table 1),run:Lestaurtinib_02624_R2,Plate:MR020): 627 nM
potency estimated from few doses ([1]; compound concentrations:100 nM and 1000 nM (sheet 'Lestaurtinib' of Supplementary Table 1),run:Lestaurtinib_02624_R3,Plate:MR020): 770 nM
potency estimated from few doses ([1]; compound concentrations:100 nM and 1000 nM (sheet 'Lestaurtinib' of Supplementary Table 1),run:Lestaurtinib_02724_R1,Plate:MR021): 577 nM
potency estimated from few doses ([1]; compound concentrations:100 nM and 1000 nM (sheet 'Lestaurtinib' of Supplementary Table 1),run:Lestaurtinib_02724_R2,Plate:MR021): 628 nM
potency estimated from few doses ([1]; compound concentrations:100 nM and 1000 nM (sheet 'Lestaurtinib' of Supplementary Table 1),run:Lestaurtinib_02748_R1,Plate:MR024): 455 nM
potency estimated from few doses ([1]; compound concentrations:100 nM and 1000 nM (sheet 'Lestaurtinib' of Supplementary Table 1),run:Lestaurtinib_02748_R2,Plate:MR024): 649 nM
potency estimated from few doses ([1]; compound concentrations:100 nM and 1000 nM (sheet 'Lestaurtinib' of Supplementary Table 1),run:Lestaurtinib_02748_R3,Plate:MR024): 731 nM
potency estimated from few doses ([1]; compound concentrations:100 nM and 1000 nM (sheet 'Lestaurtinib' of Supplementary Table 1),run:Lestaurtinib_02752_R2,Plate:MR025): 637 nM
potency estimated from few doses ([1]; compound concentrations:100 nM and 1000 nM (sheet 'Lestaurtinib' of Supplementary Table 1),run:Lestaurtinib_02752_R3,Plate:MR025): 696 nM
potency estimated from few doses ([1]; compound concentrations:100 nM and 1000 nM (sheet 'Lestaurtinib' of Supplementary Table 1),run:Lestaurtinib_02766_R1,Plate:MR027): 591 nM
potency estimated from few doses ([1]; compound concentrations:100 nM and 1000 nM (sheet 'Lestaurtinib' of Supplementary Table 1),run:Lestaurtinib_02766_R2,Plate:MR027): 36.2 nM
potency estimated from few doses ([1]; compound concentrations:100 nM and 1000 nM (sheet 'Lestaurtinib' of Supplementary Table 1),run:Lestaurtinib_02766_R3,Plate:MR027): 762 nM
potency estimated from few doses ([1]; compound concentrations:100 nM and 1000 nM (sheet 'Lestaurtinib' of Supplementary Table 1),run:Lestaurtinib_02768_R1,Plate:MR028): 728 nM
potency estimated from few doses ([1]; compound concentrations:100 nM and 1000 nM (sheet 'Lestaurtinib' of Supplementary Table 1),run:Lestaurtinib_02768_R2,Plate:MR028): 752 nM
potency estimated from few doses ([1]; compound concentrations:100 nM and 1000 nM (sheet 'Lestaurtinib' of Supplementary Table 1),run:Lestaurtinib_02795_R1,Plate:MR022): 828 nM
potency estimated from few doses ([1]; compound concentrations:100 nM and 1000 nM (sheet 'Lestaurtinib' of Supplementary Table 1),run:Lestaurtinib_02802_R1,Plate:MR029): 614 nM
potency estimated from few doses ([1]; compound concentrations:100 nM and 1000 nM (sheet 'Lestaurtinib' of Supplementary Table 1),run:Lestaurtinib_02802_R2,Plate:MR029): 635 nM
potency estimated from few doses ([1]; compound concentrations:100 nM and 1000 nM (sheet 'Lestaurtinib' of Supplementary Table 1),run:Lestaurtinib_02896_R2,Plate:MR030): 687 nM
potency estimated from few doses ([1]; compound concentrations:100 nM and 1000 nM (sheet 'Lestaurtinib' of Supplementary Table 1),run:Lestaurtinib_02896_R3,Plate:MR030): 634 nM
potency estimated from few doses ([1]; compound concentrations:100 nM and 1000 nM (sheet 'Lestaurtinib' of Supplementary Table 1),run:Lestaurtinib_03172_R1,Plate:MR031): 665 nM
potency estimated from few doses ([1]; compound concentrations:100 nM and 1000 nM (sheet 'Lestaurtinib' of Supplementary Table 1),run:Lestaurtinib_03172_R2,Plate:MR031): 786 nM
potency estimated from few doses ([1]; compound concentrations:100 nM and 1000 nM (sheet 'Lestaurtinib' of Supplementary Table 1),run:Lestaurtinib_03172_R3,Plate:MR031): 687 nM
potency estimated from few doses ([1]; compound concentrations:100 nM and 1000 nM (sheet 'Lestaurtinib' of Supplementary Table 1),run:Lestaurtinib_03252_R1,Plate:MR032): 707 nM
potency estimated from few doses ([1]; compound concentrations:100 nM and 1000 nM (sheet 'Lestaurtinib' of Supplementary Table 1),run:Lestaurtinib_03252_R2,Plate:MR032): 29.5 nM
potency estimated from few doses ([1]; compound concentrations:100 nM and 1000 nM (sheet 'Lestaurtinib' of Supplementary Table 1),run:Lestaurtinib_03260_R1,Plate:MR033): 784 nM
potency estimated from few doses ([1]; compound concentrations:100 nM and 1000 nM (sheet 'Lestaurtinib' of Supplementary Table 1),run:Lestaurtinib_03260_R2,Plate:MR033): 821 nM
potency estimated from few doses ([1]; compound concentrations:100 nM and 1000 nM (sheet 'Lestaurtinib' of Supplementary Table 1),run:Lestaurtinib_03260_R3,Plate:MR033): 793 nM
potency estimated from few doses ([2]; compound concentrations:100 nM and 1000 nM (sheet 'Lestaurtinib' of Supplementary Table 1),run:Lestaurtinib_02339_R1,Plate:MR001): 861 nM
potency estimated from few doses ([2]; compound concentrations:100 nM and 1000 nM (sheet 'Lestaurtinib' of Supplementary Table 1),run:Lestaurtinib_02339_R2,Plate:MR001): 585 nM
